# In article PMC8159961, “Exploring protein hotspots by optimized fragment pharmacophores” (Nature Communications, 2021):
# Unmarked numbers belong to inactive results. How the calls were made is not given here.
# Target: thrombin (human, UniProt P00734)
# Experiment: primary screen, binary call; higher = more effect of the substance
# Parameters: screenings were carried out in duplicate in one independent experiment
# Conditions: 200 µM
# Description: Protease inhibitory assays were performed in transparent microtiter plates in a final volume of 200 µL with the use of chromogenic substrates. The reaction rates in the absence and in the presence of the inhibitor were measured; screenings were carried out in duplicate in one independent experiment and Ki values were determined in triplicate in two independent experiments.
row,SMILES,Thrombin
1,O=C(O)c1cnc(-c2ccccc2)s1,1 (active)
2,N#CC1CCS(=O)(=O)C1 (centres unmarked),0
3,Cn1c(N)nc2ccccc21,0
4,CC1CCc2sc(C(=O)O)cc2C1 (centres unmarked),1 (active)
5,O=C1CCN(c2ccncc2)CC1,0
6,O=C(O)c1ccc(CN2CCOCC2)cc1,0
7,O=C(Nc1ccccc1)C1CC1,0
8,Nc1nnc(-c2cccs2)[nH]1,1 (active)
9,O=C(O)C1CCCN(C(=O)N2CCCC2)C1 (centres unmarked),0
10,COC(=O)c1c(C)nc(C2CC2)[nH]c1=O,0
11,CN1CC(=O)NC1=O,0
